The full data set covers some 7,900 targets. This sample favours those with a hit. About 0.6% of all pairs of compound and target were hits. Values without a mark were called inactive.
What was measured:
Assay in all cases: log2 fold change, soluble protein after heating vs DMSO (PISA); higher = thermal stabilisation; K562 cells, 10 uM, 30 min; active = over 0.2 and 3.5 SD of the protein, either way, in both replicates (recomputed)
erlotinib = compound: C#Cc1cccc(Nc2ncnc3cc(OCCOC)c(OCCOC)cc23)c1 [erlotinib]
Method in brief: (§1)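 Soluble protein was defined as the supernatant after 21,000xg for 90 min. It came from K562 cells at 2×10^6 cells/mL given 10 μM compound for 30 min, heated in aliquots for 3 min across 48°C-58°C, pooled, and extracted in PBS with 0.5% NP-40 at 4°C, and was quantified by TMTpro 16plex LC-MS/MS with equalised channel sums. Thermal stability against control samples, from duplicates, is reported as log2 fold change.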

[1] = compound: C/C(=N\NC(=O)C1=CC(=CC=C1)S(=O)(=O)N2CCOCC2)/C3=C(C=CC(=C3)Cl)O
Method in brief: as §1

[2] = compound: C1=CC(=C(C=C1Cl)C2=NC3=NC=CN=C3C(=N2)NC4=CC=NC=C4)F
Method in brief: as §1

[3] = compound: C1=CC(=CC=C1C2=NC3=C(N2)C=C(C=C3)C(=O)N)OC4=CC=C(C=C4)Cl
Method in brief: as §1

[4] = compound: C1=CC2=C(C=CC(=C2)/C=C\3/C(=O)NC(=NCC4=CC=CS4)S3)N=C1
Method in brief: as §1

[5] = compound: C1=CC2=NC=CN=C2C=C1/C=C/3\C(=O)NC(=O)S3
Method in brief: as §1

[6] = compound: C1=CC=C(C=C1)C2=NC(=C(N2)C3=CC=NC=C3)C4=CC(=C(C=C4)Cl)O
Method in brief: as §1

[7] = compound: C1=CC=C2C(=C1)C3=NNC4=CC=CC(=C43)C2=O
Method in brief: as §1

[8] = compound: C1CCN(C1)C(=O)NC2=CC=CC(=C2)NC3=NC=C(C(=N3)NCCC4=CN=CN4)Br
Method in brief: as §1

[9] = compound: C1CN(CCC1(CC2=CC=C(C=C2)Cl)N)C3=NC=NC4=C3C=CN4
Method in brief: as §1

IRAK-1-4 Inhibitor I = compound: C1COCCN1CCN2C3=CC=CC=C3N=C2NC(=O)C4=CC(=CC=C4)[N+](=O)[O-] [IRAK-1-4 Inhibitor I]
Method in brief: as §1

ibrutinib = compound: C=CC(=O)N1CCC[C@@H](n2nc(-c3ccc(Oc4ccccc4)cc3)c3c(N)ncnc32)C1 [ibrutinib]
Method in brief: as §1

[10] = compound: CC(=O)c1cnc2ccc(-c3cc(Cl)c(O)c(Cl)c3)nc2c1N[C@H]1CC[C@H](CN(C)C)CC1
Method in brief: as §1

ralimetinib = compound: CC(C)(C)Cn1c(N)nc2ccc(-c3[nH]c(C(C)(C)C)nc3-c3ccc(F)cc3)nc21 [ralimetinib]
Method in brief: as §1

[11] = compound: CC(C)(O)CC(=O)NCCn1ccc2ncnc(Nc3ccc(Oc4cccc(C(F)(F)F)c4)c(Cl)c3)c21
Method in brief: as §1

[12] = compound: CC(C)C1=C2N=C(C=C(N2N=C1)NCC3=CC=CC=C3)NCCCCCCN
Method in brief: as §1

[13] = compound: CC(C)C[C@@H](C=O)NC(=O)[C@H](CC(C)C)NC(=O)[C@H](CC(C)C)NC(=O)OCc1ccccc1
Method in brief: as §1

pinometostat = compound: CC(C)N(C[C@H]1O[C@@H](n2cnc3c(N)ncnc32)[C@H](O)[C@@H]1O)[C@H]1C[C@@H](CCc2nc3cc(C(C)(C)C)ccc3[nH]2)C1 [pinometostat]
Method in brief: as §1

[14] = compound: CC1=C(C(CC(=O)N1)C2=CC=C(C=C2)C(F)(F)F)C(=O)NC3=C(C=C4C(=C3)C=NN4)F
Method in brief: as §1

[15] = compound: CC1=C(C2=C(C=C1)C(=O)C3=CC=CC=C3N2CCCN)C
Method in brief: as §1

Chain of UniProt Q9NYU2 (Q9NYU2 whole entry, looked up): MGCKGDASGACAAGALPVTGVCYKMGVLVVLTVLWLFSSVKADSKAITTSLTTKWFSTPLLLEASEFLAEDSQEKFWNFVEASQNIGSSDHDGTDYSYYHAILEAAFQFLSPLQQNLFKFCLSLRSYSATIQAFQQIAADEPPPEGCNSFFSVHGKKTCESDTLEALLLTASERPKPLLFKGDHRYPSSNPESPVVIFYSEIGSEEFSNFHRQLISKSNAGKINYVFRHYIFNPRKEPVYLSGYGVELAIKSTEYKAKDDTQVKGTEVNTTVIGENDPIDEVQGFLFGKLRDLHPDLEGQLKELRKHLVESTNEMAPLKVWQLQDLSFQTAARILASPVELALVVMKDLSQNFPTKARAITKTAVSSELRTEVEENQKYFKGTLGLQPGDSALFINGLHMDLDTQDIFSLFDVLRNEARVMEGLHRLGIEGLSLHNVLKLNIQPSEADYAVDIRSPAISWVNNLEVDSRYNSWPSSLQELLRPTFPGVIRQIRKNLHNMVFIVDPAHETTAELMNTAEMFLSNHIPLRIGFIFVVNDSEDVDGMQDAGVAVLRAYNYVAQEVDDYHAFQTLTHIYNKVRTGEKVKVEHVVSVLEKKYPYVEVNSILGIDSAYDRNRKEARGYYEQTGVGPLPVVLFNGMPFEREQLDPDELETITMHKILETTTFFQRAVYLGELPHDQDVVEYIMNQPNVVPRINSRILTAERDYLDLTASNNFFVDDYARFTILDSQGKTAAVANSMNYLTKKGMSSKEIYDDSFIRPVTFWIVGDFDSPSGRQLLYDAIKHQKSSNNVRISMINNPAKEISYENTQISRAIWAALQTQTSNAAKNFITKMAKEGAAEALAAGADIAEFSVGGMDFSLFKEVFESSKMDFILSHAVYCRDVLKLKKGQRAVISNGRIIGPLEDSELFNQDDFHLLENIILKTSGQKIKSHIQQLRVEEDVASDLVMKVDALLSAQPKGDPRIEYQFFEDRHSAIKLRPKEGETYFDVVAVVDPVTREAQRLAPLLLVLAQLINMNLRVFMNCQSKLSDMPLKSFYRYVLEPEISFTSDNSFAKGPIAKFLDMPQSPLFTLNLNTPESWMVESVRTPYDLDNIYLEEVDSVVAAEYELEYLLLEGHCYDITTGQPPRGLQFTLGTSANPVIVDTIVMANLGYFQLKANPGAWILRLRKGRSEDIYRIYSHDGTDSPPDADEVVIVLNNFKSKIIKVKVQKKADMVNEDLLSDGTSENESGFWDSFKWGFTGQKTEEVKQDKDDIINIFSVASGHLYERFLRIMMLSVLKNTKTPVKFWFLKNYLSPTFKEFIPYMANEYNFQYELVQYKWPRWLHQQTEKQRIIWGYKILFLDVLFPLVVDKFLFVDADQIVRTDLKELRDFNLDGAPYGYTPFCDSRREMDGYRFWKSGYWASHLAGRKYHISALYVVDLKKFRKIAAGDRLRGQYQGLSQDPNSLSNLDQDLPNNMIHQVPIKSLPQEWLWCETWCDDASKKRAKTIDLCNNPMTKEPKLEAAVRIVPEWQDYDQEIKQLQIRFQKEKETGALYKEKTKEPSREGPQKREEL
Chain of UniProt Q93008 (Q93008 whole entry, looked up): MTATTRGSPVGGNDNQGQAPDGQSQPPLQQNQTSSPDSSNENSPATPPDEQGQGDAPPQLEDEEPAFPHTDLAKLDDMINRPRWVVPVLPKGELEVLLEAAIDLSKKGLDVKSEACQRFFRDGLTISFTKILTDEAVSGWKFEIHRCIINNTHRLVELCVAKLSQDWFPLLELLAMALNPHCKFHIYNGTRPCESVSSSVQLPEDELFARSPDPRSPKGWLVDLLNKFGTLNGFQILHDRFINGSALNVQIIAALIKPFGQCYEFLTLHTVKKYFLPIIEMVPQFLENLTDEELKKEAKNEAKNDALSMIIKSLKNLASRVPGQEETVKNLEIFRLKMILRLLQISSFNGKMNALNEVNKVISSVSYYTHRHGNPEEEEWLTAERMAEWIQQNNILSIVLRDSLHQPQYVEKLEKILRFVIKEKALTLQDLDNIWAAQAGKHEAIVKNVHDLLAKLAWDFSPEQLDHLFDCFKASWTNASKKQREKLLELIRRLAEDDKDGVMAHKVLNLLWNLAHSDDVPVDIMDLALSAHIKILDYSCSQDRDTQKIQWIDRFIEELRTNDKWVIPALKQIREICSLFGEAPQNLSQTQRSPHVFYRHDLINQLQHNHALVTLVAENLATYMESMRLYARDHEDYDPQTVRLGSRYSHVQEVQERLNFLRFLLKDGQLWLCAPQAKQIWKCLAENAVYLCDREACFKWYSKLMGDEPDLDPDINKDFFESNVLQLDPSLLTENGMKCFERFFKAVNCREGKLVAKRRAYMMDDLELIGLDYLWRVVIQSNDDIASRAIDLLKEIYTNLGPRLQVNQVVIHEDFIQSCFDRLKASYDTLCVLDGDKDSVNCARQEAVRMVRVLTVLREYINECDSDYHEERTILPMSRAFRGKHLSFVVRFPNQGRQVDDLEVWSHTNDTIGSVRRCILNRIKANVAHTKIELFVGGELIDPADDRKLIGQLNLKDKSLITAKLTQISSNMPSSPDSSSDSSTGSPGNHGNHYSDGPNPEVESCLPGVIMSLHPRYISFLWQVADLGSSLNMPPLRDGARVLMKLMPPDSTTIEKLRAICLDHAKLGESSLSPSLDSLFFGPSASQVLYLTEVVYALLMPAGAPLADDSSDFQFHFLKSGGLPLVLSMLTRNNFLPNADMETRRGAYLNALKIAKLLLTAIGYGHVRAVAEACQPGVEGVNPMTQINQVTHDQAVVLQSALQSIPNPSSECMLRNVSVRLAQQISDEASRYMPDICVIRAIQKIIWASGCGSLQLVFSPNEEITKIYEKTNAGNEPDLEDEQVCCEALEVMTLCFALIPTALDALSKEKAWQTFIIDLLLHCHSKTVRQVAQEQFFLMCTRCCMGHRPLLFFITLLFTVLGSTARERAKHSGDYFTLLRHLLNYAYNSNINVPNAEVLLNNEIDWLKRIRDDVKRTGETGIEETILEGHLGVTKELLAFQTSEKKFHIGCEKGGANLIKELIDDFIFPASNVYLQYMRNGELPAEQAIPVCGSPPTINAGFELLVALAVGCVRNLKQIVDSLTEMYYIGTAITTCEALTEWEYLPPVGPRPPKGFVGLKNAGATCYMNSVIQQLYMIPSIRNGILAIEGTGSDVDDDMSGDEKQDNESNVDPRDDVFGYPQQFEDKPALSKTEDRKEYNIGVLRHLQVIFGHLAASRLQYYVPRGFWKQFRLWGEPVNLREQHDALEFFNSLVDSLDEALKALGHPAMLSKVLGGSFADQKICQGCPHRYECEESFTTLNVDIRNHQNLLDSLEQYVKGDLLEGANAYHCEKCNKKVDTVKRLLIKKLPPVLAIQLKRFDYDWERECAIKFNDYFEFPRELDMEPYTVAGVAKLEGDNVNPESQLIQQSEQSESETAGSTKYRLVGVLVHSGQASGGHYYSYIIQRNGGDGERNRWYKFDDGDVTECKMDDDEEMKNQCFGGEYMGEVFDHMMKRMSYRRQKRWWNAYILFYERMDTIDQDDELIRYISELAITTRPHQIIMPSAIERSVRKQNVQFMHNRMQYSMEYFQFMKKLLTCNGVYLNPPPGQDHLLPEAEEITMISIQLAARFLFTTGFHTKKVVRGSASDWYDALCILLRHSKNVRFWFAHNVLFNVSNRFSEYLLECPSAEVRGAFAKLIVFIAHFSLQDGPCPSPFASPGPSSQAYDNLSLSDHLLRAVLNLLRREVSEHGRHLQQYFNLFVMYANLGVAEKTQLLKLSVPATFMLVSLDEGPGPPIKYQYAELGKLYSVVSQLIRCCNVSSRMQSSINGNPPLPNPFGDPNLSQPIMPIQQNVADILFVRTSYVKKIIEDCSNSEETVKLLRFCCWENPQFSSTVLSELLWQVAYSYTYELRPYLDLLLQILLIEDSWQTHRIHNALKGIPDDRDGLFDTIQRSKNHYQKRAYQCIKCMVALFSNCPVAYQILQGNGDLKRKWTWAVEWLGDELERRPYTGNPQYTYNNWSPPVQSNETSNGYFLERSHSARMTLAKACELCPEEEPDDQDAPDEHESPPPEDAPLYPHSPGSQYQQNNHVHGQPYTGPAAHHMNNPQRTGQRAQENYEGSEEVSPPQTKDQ
Chain of UniProt Q8IY95 (Q8IY95 whole entry, looked up): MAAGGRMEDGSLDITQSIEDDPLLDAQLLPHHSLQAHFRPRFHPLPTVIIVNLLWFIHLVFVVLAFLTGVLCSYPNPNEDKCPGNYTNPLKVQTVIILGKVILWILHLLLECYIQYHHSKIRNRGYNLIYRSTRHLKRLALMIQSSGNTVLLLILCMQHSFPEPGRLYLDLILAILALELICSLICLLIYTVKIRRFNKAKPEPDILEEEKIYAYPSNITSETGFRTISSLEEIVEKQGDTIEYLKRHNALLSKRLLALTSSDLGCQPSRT
Chain of UniProt Q6VEQ5 (Q6VEQ5 whole entry, looked up): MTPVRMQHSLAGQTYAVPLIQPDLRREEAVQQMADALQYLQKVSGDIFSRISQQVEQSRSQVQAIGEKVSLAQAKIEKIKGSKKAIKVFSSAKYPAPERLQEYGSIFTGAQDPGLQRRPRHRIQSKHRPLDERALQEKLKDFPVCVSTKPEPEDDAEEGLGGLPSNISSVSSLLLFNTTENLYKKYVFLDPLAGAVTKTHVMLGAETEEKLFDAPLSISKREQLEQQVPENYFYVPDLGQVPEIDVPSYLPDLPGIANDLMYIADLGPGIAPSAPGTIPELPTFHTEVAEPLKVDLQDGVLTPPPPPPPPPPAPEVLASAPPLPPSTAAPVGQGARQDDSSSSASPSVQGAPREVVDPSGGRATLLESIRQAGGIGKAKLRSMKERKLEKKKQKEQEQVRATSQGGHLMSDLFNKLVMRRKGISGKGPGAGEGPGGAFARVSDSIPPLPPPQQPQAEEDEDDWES

| Target | log2 fold change (erlotinib) | log2 fold change [1] | log2 fold change [2] | log2 fold change [3] | log2 fold change [4] | log2 fold change [5] | log2 fold change [6] | log2 fold change [7] | log2 fold change [8] | log2 fold change [9] | log2 fold change (IRAK-1-4 Inhibitor I) | log2 fold change (ibrutinib) | log2 fold change [10] | log2 fold change (ralimetinib) | log2 fold change [11] | log2 fold change [12] | log2 fold change [13] | log2 fold change (pinometostat) | log2 fold change [14] | log2 fold change [15] |
| --- | --- | --- | --- | --- | --- | --- | --- | --- | --- | --- | --- | --- | --- | --- | --- | --- | --- | --- | --- | --- |
| VARS2, A0A0G2JL52 | 0.012 | 0.006 | -0.002 | 0 | 0.046 | -0.006 | 0.026 | 0.003 | 0.006 | -0.01 | 0.012 | 0.014 | -0.03 | 0.064 | -0.074 | -0.177 | 0.025 | -0.014 | 0.003 | 0.082 |
| TMEM177 (UniProt Q53S58) | 0.058 | 0.044 | 0.03 | -0.025 | 0.062 | -0.015 | -0.034 | 0.01 | 0.028 | 0.132 | 0.06 | 0.079 | 0.007 | -0.068 | -0.023 | -0.131 | 0.045 | -0.02 | -0.007 | 0.028 |
| TNFRSF8 (UniProt P28908) | 0.009 | 0.017 | -0.015 | 0.006 | -0.109 | 0.024 | -0.062 | -0.061 | -0.046 | 0.05 | 0.056 | 0.046 | 0.005 | -0.143 | 0.016 | 0.219 (active) | 0.074 | -0.01 | 0.003 | -0.022 |
| TRAPPC11 (UniProt Q7Z392) | 0.044 | 0.136 | -0.027 | 0.017 | 0.105 | 0.059 | 0.027 | 0.062 | -0.019 | -0.001 | -0.007 | 0.001 | -0.048 | 0.034 | -0.063 | -0.064 | 0.012 | 0.032 | -0.048 | 0.028 |
| UBA6 | 0.011 | 0.099 | 0.06 | 0.038 | 0.014 | -0.037 | 0.014 | 0.015 | -0.024 | -0.015 | -0.038 | -0.01 | -0.009 | -0.002 | -0.012 | -0.044 | -0.025 | 0.004 | -0.044 | 0.106 |
| VPS11 (UniProt Q9H270) | -0.041 | 0.099 | 0.015 | 0.005 | 0.058 | 0.068 | 0.03 | -0.011 | 0.002 | 0.027 | 0.115 | -0.038 | -0.032 | 0.038 | -0.069 | -0.375 (active) | 0.062 | 0.011 | 0.016 | 0.031 |
| WAPL isoform 3 (UniProt Q7Z5K2) | 0.031 | 0.017 | 0.048 | -0.037 | 0.057 | 0.144 | 0.059 | -0.012 | -0.217 | -0.062 | -0.086 | -0.002 | -0.05 | -0.072 | -0.057 | -0.339 | 0.125 | 0.054 | -0.003 | -0.056 |
| VPS18 (UniProt Q9P253) | 0.026 | 0.065 | 0.019 | 0.023 | 0.04 | 0.04 | -0.086 | -0.012 | -0.006 | -0.024 | -0.02 | -0.029 | -0.029 | -0.037 | -0.024 | -0.319 | 0.053 | 0.055 | -0.019 | 0.059 |
| TRABD (UniProt Q9H4I3) | -0.057 | -0.023 | -0.029 | 0.016 | 0.032 | -0.049 | 0.121 | 0.074 | -0.077 | 0.071 | -0.046 | 0.007 | -0.032 | 0.073 | 0.277 | 0.416 (active) | 0.045 | 0.018 | -0.005 | -0.005 |
| TOE1 (UniProt Q96GM8) | -0.029 | -0.151 | -0.267 | -0.056 | 0.002 | 0.005 | -0.05 | -0.035 | -0.021 | -0.107 | -0.15 | -0.031 | 0.089 | 0.012 | 0.005 | 0.042 | 0.09 | 0.077 | -0.067 | -0.228 |
| TMEM192 (UniProt Q8IY95) | 0.044 | -0.017 | 0.011 | -0.008 | -0.011 | 0.067 | 0.011 | -0.017 | 0.039 | 0.038 | 0.047 | -0.014 | -0.012 | 0.025 | 0.004 | -0.481 (active) | 0.029 | 0.051 | -0.004 | -0.019 |
| TOP2A isoform 4 (UniProt P11388) | 0.008 | -0.124 | -0.429 | 0.094 | -0.061 | 0.23 | 0.077 | 0.053 | 0.073 | -0.219 | -0.145 | 0.116 | 0.154 | 0.324 | 0 | -0.125 | 0.261 | 0.533 | 0.041 | -0.968 (active) |
| UGGT1 (UniProt Q9NYU2) | -0.027 | 0.016 | 0.007 | 0.007 | 0.018 | 0.014 | -0.012 | 0.019 | -0.015 | 0.005 | -0.011 | -0.027 | 0.001 | 0.001 | -0.028 | -0.007 | -0.038 | 0.028 | -0.003 | 0.023 |
| USP9X (UniProt Q93008) | 0.012 | 0.06 | -0.012 | -0.029 | 0.026 | 0.008 | 0.013 | -0.033 | 0.002 | -0.002 | -0.006 | -0.041 | -0.011 | 0.02 | -0.117 | -0.177 | 0.01 | 0.042 | 0.002 | 0.038 |
| USP24 (UniProt Q9UPU5) | 0.126 | -0.147 | 0.101 | -0.113 | 0.092 | 0.148 | 0.141 | 0.094 | 0.181 | 0.297 | 0.052 | 0.086 | 0.156 | -0.077 | -0.093 | 0.004 | -0.043 | -0.026 | -0.08 | 0.017 |
| WASH2P (UniProt Q6VEQ5) | 0.005 | -0.02 | -0.084 | 0.003 | 0.041 | 0.038 | 0.014 | 0.011 | 0.117 | 0.013 | 0.001 | -0.049 | 0.052 | 0.022 | 0.048 | -0.234 (active) | 0.025 | -0.016 | -0.022 | 0.026 |

Source: the supplement of paper PMC10849652
